# 3T3 cytotox: Cytotoxic Profiling in NIH 3T3 Cell Line of Diverse Libraries Using Quantitative High-Throughput Screening | NIH 3T3 viability, CellTiter-Glo ATP luminescence, 48-72 h | Potency, µM (series often up to 96.7 µM), without a hit: at the highest dose activity change, negative = cytotoxicity, hits mostly inhibitors | 94,000 compounds, 4.3% hits | AID 1345082, 2018; further: nearly all actives have a fitted effect of over 55% in size
#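 Mouse fibroblast NIH 3T3 cells, 400 per well, received compound via pintool and were incubated for 48 or 72 hr prior to CellTiter-Glo ATP luminescence measurement.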
# HEK cytotox: Cytotoxic Profiling in HEK 293 Cell Line of Diverse Libraries Using Quantitative High-Throughput Screening; AID 1345083, 2018; 94,000 compounds, 6.6% hits; HEK 293 viability, ATP luminescence (CellTiter-Glo), 48-72 h; Potency, µM (top dose mostly 115 µM), for the others: top-dose activity change, negative = cytotoxicity, usual class: inhibitors; further: nearly all actives have a fitted effect of over 60% in size
#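 250 HEK 293 cells/well; compound by pintool; incubated 48 or 72 hr at 37 degree Celsius; CellTiter-Glo added, 10 min RT, luminescence imaged.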
# hNpr1 antagonist: Natriuretic polypeptide receptor (hNpr1) antagonism - Primary qHTS | Atrial natriuretic peptide receptor 1 (Homo sapiens), P16066 | HEK293 hNpr1 GloSensor cGMP, ANP-stimulated luminescence | Potency, µM (top dose mostly 46.3 µM), without a hit: at the highest dose activity change, negative = inhibition, actives largely listed as inhibitors | 76,000 compounds, 1.6% hits; calls by dose curve; further: nearly all actives have a fitted effect of over 60% in size
#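 HEK293 cells stably expressing human Npr1 and cGMP GloSensor pGS-40F, loaded 2 h with 2% GloSensor reagent, given compound 30 min at room temperature. Luminescence read before and 20 min after 0.1 nM hNppA.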
# FLuc inh: Firefly luciferase inhibition profiling of diverse chemical library using quantitative high-throughput screening; purified P. pyralis luciferase, luminescence, biochemical; 76,000 compounds, 2.5% hits; Luciferin 4-monooxygenase (Photinus pyralis), P08659; Potency, µM (series often up to 115 µM), hits mostly inhibitors; further: nearly all actives have a fitted effect of over 65% in size
# Target sequence (P08659 whole entry, looked up): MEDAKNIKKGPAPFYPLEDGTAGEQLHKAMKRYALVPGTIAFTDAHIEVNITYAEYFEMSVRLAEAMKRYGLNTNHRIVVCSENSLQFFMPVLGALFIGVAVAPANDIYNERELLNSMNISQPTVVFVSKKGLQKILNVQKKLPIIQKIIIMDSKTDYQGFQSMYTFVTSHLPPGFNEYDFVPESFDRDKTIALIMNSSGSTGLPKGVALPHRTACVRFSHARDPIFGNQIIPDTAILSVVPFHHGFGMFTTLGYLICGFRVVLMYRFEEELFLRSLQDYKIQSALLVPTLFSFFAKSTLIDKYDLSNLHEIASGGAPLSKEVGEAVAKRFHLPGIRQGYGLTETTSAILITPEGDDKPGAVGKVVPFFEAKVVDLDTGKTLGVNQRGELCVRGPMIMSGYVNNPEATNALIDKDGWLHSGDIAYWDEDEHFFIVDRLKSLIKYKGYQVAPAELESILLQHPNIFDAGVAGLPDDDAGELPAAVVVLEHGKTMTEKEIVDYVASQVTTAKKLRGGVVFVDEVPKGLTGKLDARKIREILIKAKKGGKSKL
#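 Biochemical qHTS: compound (6-point titration) added to 10uM D-luciferin plus 10uM ATP in Tris acetate pH 7.5 buffer with Mg, Tween-20 and BSA, then purified enzyme at 10nM; light output imaged.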
# * hit, by the source's call; i = inactive; ? = inconclusive; nt = no result given; [ ] = another dose, or the depositor's remark. Most compounds without a hit are left out; they make up all but 11% or so of the library. Unless noted, the call rests on the fitted dose curve; in most records, active means well fitted curve in the direction sought with a large enough effect; inconclusive means small, poorly fitted or top-dose-only effect, or another doubt; inactive means no such curve, though single readings can be large; an effect the other way counts as inactive or inconclusive. On the % scale 0 is the no-effect control and ±100 the full control effect; potency means the concentration at half of the fitted maximal effect.
SMILES,3T3 cytotox,HEK cytotox,hNpr1 antagonist,FLuc inh
Cc1cnc(-c2cccnc2)n1CC1CCCN(C(=O)NC2CCCCC2)C1 (stereo not given),-8%,-1%,nt,nt
CN1c2cc(C(=O)Nc3ccc(C(N)=O)cc3)ccc2C(=O)N2CCCCCC21 (stereo not given),?,?,0%,i
Cc1nn(-c2ccccc2)c2c1C(C1CC1)N(C1CN(C(=O)c3ccccc3Cl)C1)C2=O (stereo not given),13µM*,?,nt,nt
O=C(NCC1(COc2cccnc2)C[C@@H](O)[C@@H](O)C1)C1CC1 (stereo not given in full),?,32µM*,?,i
CCS(=O)(=O)N1CCc2c(c(CN3CCOCC3)nn2C)C1,-24%,-11%,nt,nt
CN(C)CCNC(=O)c1nc2nc(-c3ccccc3)c(-c3ccncc3)cc2n1C,100µM*,?,2%[70.6 µM],i
COCCN1CCNc2cc(NCc3ccccc3)ncc2C1,?,?,1%[70.6 µM],i
CCN1c2cc(C(=O)Nc3ccc(OC)cc3)ccc2C(=O)N2CCCCCC21 (stereo not given),?,?,6%,i
O=C(c1cccs1)N1CCCN(c2cc(-c3ccc(Cl)cc3)[nH]n2)CC1,?,45µM*,?,?
COc1ccccc1-c1ccc(CN2CCC(NC(=O)Cc3ccccc3)C2)cc1 (stereo not given),35µM*,40µM*,nt,nt
O=C(N[C@H]1CCN2C(=O)c3cc(-c4ccsc4)ccc3NC(=O)[C@H]12)c1cccc(F)c1,-19%,-12%,-10%,i
O=c1[nH]c(C2CCCN(Cc3cccc(-c4cccnc4)c3)C2)nc2ccc(F)cc12 (stereo not given),?,?,-29%,i
N#Cc1ccc(-c2nc(C(=O)NC3CCCCC3)no2)cc1,2%,-19%,3%,i
COc1cccc(CC(=O)N[C@@H]2CCC[C@@H](C(=O)NCc3cc(F)cc(F)c3)CC(=O)N(C)C2)c1,-17%,-13%,-23%,i
CC(=O)Nc1ccc(CC(=O)N2CCC(C)(c3noc(-c4cccnc4)n3)CC2)cc1,-8%,?,nt,nt
O=C1CC2(CCN(Cc3cccc(O)c3)CC2)CN1Cc1ccc(F)c(F)c1,-1%,-6%,3%,i
CCn1cc(CN(C)C(=O)[C@H]2CN(Cc3ccccc3)C[C@H]2C(=O)O)c(C)n1,-12%,-19%,-5%,i
COc1ccc(NC(=O)c2cc(-c3ccccc3C(F)(F)F)nc3c2cnn3C)cc1OC,?,32µM*,nt,nt
CN1CCCN(C(=O)C2CCC2)c2ccccc21,-20%,-12%,-6%,i
Cn1ccc2c(C(=O)NCCc3cnc[nH]3)nc(-c3cccnc3)cc21,45µM*,-24%[172 µM],0%[70.6 µM],i
C=CCOCC(O)CN1CCC(=O)N(Cc2ccccc2)Cc2cc(F)ccc21 (stereo not given),-29%,?,nt,nt
COc1cc(OC)cc(C(=O)N2CCCC(n3cc(-c4nc(-c5ccccc5)no4)nn3)C2)c1 (stereo not given),?,?,-10%,i
Cc1cc(-c2cc3c(cn2)CN(Cc2cccc(F)c2)CCN3)ccn1,?,71µM*,-24%[70.6 µM],16µM*
O=C(C1CCCC1)N1CC(N(Cc2ccccn2)C(=O)Nc2ccccc2)C1,?,-24%,nt,nt
Clc1cc(Cl)cc(NC2CNC2)c1,56µM*,63µM*,nt,nt
SMILES,3T3 cytotox,HEK cytotox,hNpr1 antagonist,FLuc inh
O=C(NCCNC(=O)c1ccc(-c2cccc(C(F)(F)F)c2)cc1)c1ccncc1,?,40µM*,nt,nt
COCCCNC(=O)c1cccc2c1CCN2C(=O)Nc1cccc(C)c1,?,?,2µM*,0.32µM*
O=C(c1ccc(F)cc1)N1CCCC(C(=O)N2CCC(c3nc4ccncc4[nH]3)C2)C1 (stereo not given),-6%,i,nt,nt
O=C(c1ccnc(-c2nnc3ccc(Nc4ccccc4)nn23)c1)N1CCCCC1,?,?,-4%[70.6 µM],i
O=C(NC1CCN(C(=O)c2ccc(-c3cccs3)cc2)CC1)c1ccc(F)cc1,-11%,?,nt,nt
CN1C[C@@H](NC(=O)c2ccc3ccccc3c2)C[C@H]1c1nc(-c2ccc3c(c2)OCO3)no1,-20%,?,-11%,i
O=c1n(-c2ccc(F)cc2F)nc2n1CCN(Cc1ccc(F)cc1)C2,?,50µM*,19%,i
CN(Cc1ccccc1)C(=O)C[C@@H]1CCNC[C@@H]1Cc1cc(COc2ccccc2)on1,28µM*,50µM*,-20%[70.6 µM],i
CC(C)CNC(=O)c1ccc2oc(-c3ccnc(Cl)c3)nc2c1,?,89µM*,nt,nt
CS(=O)(=O)N1CCCN(Cc2cccc(F)c2)CCNC(=O)CC1c1ccccc1 (stereo not given),-23%,-24%,-3%,i
COc1ccc(C(=O)NC[C@@H]2C=C(C)[C@H](Cc3nc4ccncc4[nH]3)C[C@H]2C(C)C)cc1,?,89µM*,-27%[70.6 µM],i
O=C(NC[C@H]1O[C@H](Cc2cc(-c3ccc(F)cc3)on2)CC[C@@H]1O)NC1CCCCC1,89µM*,?,10µM*,71µM*
O=C(NC1CCCN(c2cc(-c3ccc(F)cc3)[nH]n2)C1)c1ccncc1 (stereo not given),-6%,?,-11%,40µM*
O=C(NCCn1ccn2nc(-c3ccc(F)cc3)cc2c1=O)c1ccoc1,?,50µM*,-13%,?
COc1cccc(NC(=O)Cc2c[nH]c3ncc(-c4ccccc4C)cc23)c1,?,71µM*,?,i
CC(C)c1nc2c(c(-c3ccc(O)cc3)n1)CCN(Cc1ccc(C(F)(F)F)cc1)CC2,40µM*,35µM*,5%,i
CCOC(=O)CN1C(=O)CCN(C(=O)NC2CCCC2)CC(OC)c2ccccc21 (stereo not given),?,-18%[57.5 µM],nt,nt
CCOCC1(C)COc2ccc(C(=O)Nc3cccnc3)cc2N1 (stereo not given),-14%[138 µM],?,6%[70.6 µM],i
O=C(c1ccccn1)N1CC(Oc2ccc(F)cc2F)C1,-24%,-19%,nt,nt
CSc1ccc(-c2cccc(C(=O)NCC(=O)N3CCN(c4ncccn4)CC3)c2)cc1,?,22µM*,nt,nt
CCN1c2cc(C(=O)Nc3ccc(OC)cc3)ccc2C(=O)N2CCCCC21 (stereo not given),?,?,-2%,i
Cc1noc(C)c1-c1cnc(Nc2ccc(F)c(Cl)c2)c2c1CCO2,?,71µM*,?,14µM*
O=C(c1ccccc1)N1CCCC(C(=O)N2CCCC(c3nc4ncccc4[nH]3)C2)C1 (stereo not given),-15%,?,nt,nt
CNC(=O)CCn1ncc2cc(OC3CCc4cccc(-c5ccc(O)c(F)c5)c43)ccc21 (stereo not given),40µM*,?,2%,i
COc1ccc(-c2cc(CC3(NCc4ccc(C)o4)COC3)no2)cc1,?,?,-19%[70.6 µM],i
O=C(NCc1ccccc1)c1nc2c(o1)CCN(CC1CCCC1)CC2,?,?,-4%[70.6 µM],i
CN(C)C(=O)c1nc(-c2cccc(C(F)(F)F)c2)c2ccccn12,?,?,-1%[70.6 µM],i
Cc1ccc(C(=O)N[C@H]2C[C@@H](c3nc(-c4ccc5c(c4)OCO5)no3)N(C)C2)cc1,79µM*,?,-1%[70.6 µM],i
